Potency and affinity values are given separately. Activity calls are given as the source filed them.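 Rule for the calls: active = every repeat test judged active, meaning a falling signal with potency within twice the top valid dose; inconclusive = repeat tests disagree on the call; inactive = every repeat test inactive, including signal moving upward.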

The target of this experiment is Cyclin-dependent kinase 2 (Homo sapiens) (UniProt P24941). The experiment in a line: inhibition of human CDK2/cyclin A – biochemical, cherry-picked samples, selectivity assay for Dyrk1A inhibitor project, dose response (AID 602127). The following applies: ADP-Glo luminescence, 60 min; series mostly up to 10 µM. (In general: ADP-Glo turns the ADP formed in a reaction into a luminescent signal.)
Consider `c1csc(CNc2ncnc3ccc(-c4ccoc4)cc23)c1`, for which the outcome was inactive.

As to `O=C(COc1ccccc1)Nc1cccc(-c2cn3cccnc3n2)c1`, the result was inactive.

For `Cc1noc(NS(=O)(=O)c2ccc(NC(=O)c3oc4ccc(Cl)cc4c3C)cc2)c1C`, the compound was classed as inactive.

For `Cc1nc(CN(C)c2ncnc3ccc(-c4ccc5c(c4)OCO5)cc23)cs1`, the call was inactive.

`CN(C)S(=O)(=O)c1ccc(NC(=O)c2cc3ccccc3o2)cc1`: the outcome was inactive.

Regarding `Clc1cc(Cl)cc(CNc2ncncc2-c2ccc3c(c2)OCO3)c1`, the outcome was inactive.

As to `Fc1c(-c2ccc3ncnc(NCc4cccs4)c3c2)ccc2c1OCO2`, the compound was called inactive.

Consider `Clc1ccc(CNc2nccc(-c3ccc4c(c3)OCCO4)n2)cc1Cl`, for which the compound was classed as inactive.

For `Fc1cccc(Nc2nc(-c3ccncc3)nc3ccccc23)c1`, the compound was classed as inactive.

Regarding `CCCC(=O)Nc1nc(-c2ccc3c(c2)OCCO3)cs1`, the compound was called inactive.

`Clc1ccc(CNc2nccc(-c3ccc4c(c3)OCO4)n2)cc1Cl`: the compound was classed as inactive.

As for `O=[N+]([O-])c1cc(Nc2nccc(-c3ccc4c(c3)OCO4)n2)cc(C(F)(F)F)c1`, the call was inactive.

Regarding `Clc1ccc(Nc2nccc(-c3ccc4c(c3)OCO4)n2)cc1`, the result was inactive.

As to `CCN1CCN(Cc2ccc(NC(=O)c3ccc(C)c(NC(=O)N4CCNC4=O)c3)cc2C(F)(F)F)CC1`, the outcome was inactive.

`COc1ccc2c(Cl)c(C(=O)NCc3ccco3)sc2c1`: the compound was classed as inactive.

Turning to `Cc1ccsc1CNc1ncnc2ccc(-c3ccc4c(c3)OCO4)cc12`, the result was inactive.

With `O=C(NCc1ccco1)c1sc2ccccc2c1Cl`, the compound was classed as inactive.

For the compound `CC1Cc2ccccc2N1c1ncnc2nc[nH]c12` (stereo not given), the result was inactive.

In the case of `O=C(Nc1nc2c(s1)CCCC2)c1ccc(N2C(=O)CCC2=O)cc1`, the call was inactive.

On to `Clc1ccc(CNc2cc(-c3ccc4c(c3)OCO4)ncn2)cc1`, for which the result was inactive.

Turning to `Cc1c(-c2ccnc(NCc3ccc(Cl)cc3)n2)sc(=O)n1C`, the compound was classed as inactive.

With `CN(Cc1nccs1)c1ncnc2ccc(-c3ccc4c(c3)OCO4)cc12`, the compound was classed as inactive.

`COc1cccc(NC(=O)c2sc(NC(=O)c3ccncc3)nc2C)c1`: the compound was called inactive.

Take `Cc1noc(NS(=O)(=O)c2ccc(NC(=O)c3oc4ccc(F)cc4c3C)cc2)c1C`: the result was inactive.

With `COc1ccc2c(c1)CCc1c-2n[nH]c1C(=O)O`, the outcome was inactive.

Take `O=C(Nc1nc2ccc(Cl)cc2s1)C1CCCO1` (stereo not given): the result was inactive.

For `CC(=O)Nc1ccc(SCc2ncc(-c3ccccc3)o2)cc1`, the call was inactive.

As for `COc1cccc(Nc2ncnc3sc(C)cc23)c1`, the call was inactive.

In the case of `CN(C)S(=O)(=O)c1ccc(Cl)c(C(=O)Nc2cccc3ncccc23)c1`, the result was inactive.

As to `Cc1ccc(CNc2ncnc3ccc(-c4ccc5c(c4)OCO5)cc23)o1`, the call was inactive.

(Values after PubChem BioAssay AID602127 (Broad Institute, 2011).)
